# Measurements taken from the supplement of paper PMC12645437, “Orthogonal IMiD-Degron Pairs Induce Selective Protein Degradation in Cells” (ACS Chemical Biology, 2025).
# In all, about 8,300 sequences were measured (“log2 fold change of degron read counts, EGFP-low vs EGFP+ sorted cells (limma voom), compound-induced degradation”: median about -1.1, highest 2% from about 3.2 on). Many of the other results were omitted from the sample, so the highest values are more common in it than they were.
# T1: CRBN, Q96SW2
# T1 chain: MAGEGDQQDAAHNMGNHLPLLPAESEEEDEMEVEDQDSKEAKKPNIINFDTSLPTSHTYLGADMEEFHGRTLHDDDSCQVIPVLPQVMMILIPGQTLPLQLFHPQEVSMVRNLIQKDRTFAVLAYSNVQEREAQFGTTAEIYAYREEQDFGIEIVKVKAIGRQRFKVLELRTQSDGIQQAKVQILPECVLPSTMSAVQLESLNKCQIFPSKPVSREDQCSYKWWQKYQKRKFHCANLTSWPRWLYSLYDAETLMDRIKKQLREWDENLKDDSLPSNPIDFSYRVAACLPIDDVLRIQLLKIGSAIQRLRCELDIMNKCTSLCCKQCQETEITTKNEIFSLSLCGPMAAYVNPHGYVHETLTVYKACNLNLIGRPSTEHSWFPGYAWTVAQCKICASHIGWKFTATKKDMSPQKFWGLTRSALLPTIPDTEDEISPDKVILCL
# B1: 46F_47D_49P_50V_52G_53A_54E_55F_67L_, Q9UKT9 (peptide)
# chain: FDCPVCGAEFTQKGNLLRHIKL
# B2: 46F_47S_49D_50V_52G_53A_54A_55F_67L_, Q9UKT9 (peptide)
# chain: FSCDVCGAAFTQKGNLLRHIKL
# B3: 46L_47I_49E_50I_52G_53F_54T_55C_67L_, Q9UKT9 (peptide)
# chain: LICEICGFTCTQKGNLLRHIKL
# B4: 46F_47W_49E_50I_52G_53A_54D_55F_67L_, Q9UKT9 (peptide)
# chain: FWCEICGADFTQKGNLLRHIKL
# B5: 46F_47N_49E_50I_52G_53A_54D_55F_67L_, Q9UKT9 (peptide)
# chain: FNCEICGADFTQKGNLLRHIKL
# B6: 46F_47Q_49E_50I_52G_53A_54D_55F_67L_, Q9UKT9 (peptide)
# chain: FQCEICGADFTQKGNLLRHIKL
# B7: 46F_47N_49E_50I_52G_53A_54P_55F_67L_, Q9UKT9 (peptide)
# chain: FNCEICGAPFTQKGNLLRHIKL
# B8: 46F_47I_49E_50I_52G_53A_54D_55F_67L_, Q9UKT9 (peptide)
# chain: FICEICGADFTQKGNLLRHIKL
# B9: 46F_47Q_49E_50I_52G_53R_54P_55F_67L_, Q9UKT9 (peptide)
# chain: FQCEICGRPFTQKGNLLRHIKL
# B10: 46F_47I_49E_50I_52G_53A_54P_55F_67L_, Q9UKT9 (peptide)
# chain: FICEICGAPFTQKGNLLRHIKL
# B11: 46F_47G_49E_50I_52G_53A_54P_55F_67L_, Q9UKT9 (peptide)
# chain: FGCEICGAPFTQKGNLLRHIKL
# B12: 46F_47W_49E_50I_52G_53R_54P_55F_67L_, Q9UKT9 (peptide)
# chain: FWCEICGRPFTQKGNLLRHIKL
# B13: 46F_47W_49E_50I_52G_53A_54P_55F_67L_, Q9UKT9 (peptide)
# chain: FWCEICGAPFTQKGNLLRHIKL
# B14: 46F_47Q_49E_50I_52G_53A_54P_55F_67L_, Q9UKT9 (peptide)
# chain: FQCEICGAPFTQKGNLLRHIKL
# B15: 46F_47N_49E_50Q_52G_53A_54P_55F_67L_, Q9UKT9 (peptide)
# chain: FNCEQCGAPFTQKGNLLRHIKL
# B16: 46L_47Y_49N_50Q_52G_53F_54F_55C_67L_, Q9UKT9 (peptide)
# chain: LYCNQCGFFCTQKGNLLRHIKL
# B17: 46F_47F_49D_50I_52G_53A_54G_55F_67L_, Q9UKT9 (peptide)
# chain: FFCDICGAGFTQKGNLLRHIKL
# B18: 46F_47Q_49N_50Q_52G_53H_54I_55F_67L_, Q9UKT9 (peptide)
# chain: FQCNQCGHIFTQKGNLLRHIKL
# B19: 46F_47I_49N_50Q_52G_53A_54A_55F_67L_, Q9UKT9 (peptide)
# chain: FICNQCGAAFTQKGNLLRHIKL
# B20: 46L_47C_49E_50I_52G_53F_54N_55C_67L_, Q9UKT9 (peptide)
# chain: LCCEICGFNCTQKGNLLRHIKL
# B21: 46F_47E_49P_50I_52G_53A_54K_55F_67L_, Q9UKT9 (peptide)
# chain: FECPICGAKFTQKGNLLRHIKL
# B22: 46F_47S_49N_50I_52G_53A_54E_55F_67L_, Q9UKT9 (peptide)
# chain: FSCNICGAEFTQKGNLLRHIKL
# B23: 46F_47V_49E_50I_52G_53A_54D_55F_67L_, Q9UKT9 (peptide)
# chain: FVCEICGADFTQKGNLLRHIKL
# B24: 46F_47F_49E_50I_52G_53H_54P_55F_67L_, Q9UKT9 (peptide)
# chain: FFCEICGHPFTQKGNLLRHIKL
# B25: 46F_47V_49E_50I_52G_53A_54M_55F_67L_, Q9UKT9 (peptide)
# chain: FVCEICGAMFTQKGNLLRHIKL
# B26: 46F_47Y_49E_50Q_52G_53A_54P_55F_67L_, Q9UKT9 (peptide)
# chain: FYCEQCGAPFTQKGNLLRHIKL
# B27: 46F_47Y_49E_50I_52G_53A_54D_55F_67L_, Q9UKT9 (peptide)
# chain: FYCEICGADFTQKGNLLRHIKL
# B28: 46F_47M_49E_50I_52G_53H_54P_55F_67L_, Q9UKT9 (peptide)
# chain: FMCEICGHPFTQKGNLLRHIKL
# B29: 46F_47F_49E_50I_52G_53A_54P_55F_67L_, Q9UKT9 (peptide)
# chain: FFCEICGAPFTQKGNLLRHIKL
# B30: 46F_47M_49E_50I_52G_53A_54P_55F_67L_, Q9UKT9 (peptide)
# chain: FMCEICGAPFTQKGNLLRHIKL
# B31: 46F_47M_49E_50I_52G_53A_54D_55F_67L_, Q9UKT9 (peptide)
# chain: FMCEICGADFTQKGNLLRHIKL
# B32: 46F_47Y_49E_50I_52G_53A_54P_55F_67L_, Q9UKT9 (peptide)
# chain: FYCEICGAPFTQKGNLLRHIKL
# B33: 46F_47V_49E_50I_52G_53A_54P_55F_67L_, Q9UKT9 (peptide)
# chain: FVCEICGAPFTQKGNLLRHIKL
# B34: 46F_47F_49E_50I_52G_53A_54D_55F_67L_, Q9UKT9 (peptide)
# chain: FFCEICGADFTQKGNLLRHIKL
# Biological target: T1, CRBN, Q96SW2
# Test: log2 fold change of degron read counts, EGFP-low vs EGFP+ sorted cells (limma voom), compound-induced degradation; higher = more compound-induced degradation of the degron-EGFP fusion; degrons are variants of IKZF1/3 zinc finger 2; compound dose not given here
# Conditions: Jurkat, 18 h
# [1] = compound: compound 19 (5-tert-butyl-thalidomide)
# [2] = compound: compound 22 (5-morpholino-thalidomide)
# [3] = compound: compound 33 (diphenyl IMiD analogue)
# 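Note: pooled lentiviral library of zinc finger degron-EGFP fusions in mCherry-positive Jurkat cells, FACS-sorted after compound exposure, with degron abundance counted by next-generation sequencing.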
Sequence,log2 fold change of degron read counts [1],log2 fold change of degron read counts [2],log2 fold change of degron read counts [3],log2 fold change of degron read counts (compound: thalidomide)
B1,-0.42,-1.74,0.6,0.131
B2,1.56,1.45,1.14,-0.292
B3,0.795,2.24,2.34,3.13
B4,0.346,0.98,-0.492,-1.5
B5,-1.15,-2.31,-1.14,-1.4
B6,-0.47,0.00637,1.29,3
B7,3.39,2.54,0.567,1.58
B8,-2.33,-0.887,-0.381,0.298
B9,-0.793,-0.383,-1.07,1.31
B10,2.83,3.53,2.76,3.43
B11,1.88,0.802,-0.557,-0.51
B12,1.92,0.403,0.52,-0.912
B13,3.82,3.42,2.64,1.23
B14,3.69,3.61,2.03,3.72
B15,-1.19,-2,-2.69,-2.17
B16,-0.205,-0.821,-0.706,-0.795
B17,2.9,1.78,0.35,-0.766

Sequence,log2 fold change of degron read counts [1],log2 fold change of degron read counts [2],log2 fold change of degron read counts [3],log2 fold change of degron read counts (compound: thalidomide)
B18,-2.78,-2.92,-2.91,-2.7
B19,-2.19,-0.99,-0.297,-0.649
B20,-0.957,-1.02,0.0485,0.0948
B21,0.543,-0.648,0.0161,3
B22,-0.854,0.252,0.443,0.069
B23,-1.49,-0.553,-0.517,0.943
B24,0.211,-0.726,-0.864,-1.23
B25,0.202,0.968,1.67,2.16
B26,1.97,1.06,0.568,-1.07
B27,1.04,1.57,0.298,-1.13
B28,-1.77,-1.41,0.426,-0.396
B29,3.4,3.34,2.28,1.95
B30,3.59,3.43,3.13,2.94
B31,-1.98,-1.6,1.99,-0.153
B32,3.86,3.74,3.06,2.44
B33,3.26,3.62,2.49,3.65
B34,0.436,1.48,-0.411,-0.679
